“And” between values parts separate entries of the source, which are not always exact repeats. Identical values can stand only once. Records with an inconclusive call do not appear. Entries that show only a call come without a potency. The source made the active and inactive calls. Calls come from the whole dose curve; as a rule, active = well fitted inhibition curve with a large enough effect; inconclusive = small, poorly fitted or top-dose-only effect; inactive = flat fitted curve, though single readings scatter.

These results are taken from PubChem BioAssay (NCATS).
Potency is the fitted concentration of half-maximal effect.

In this experiment the target is Calcium and integrin-binding protein 1 (Homo sapiens) (UniProt Q99828). Put plainly: Primary qHTS for Identification of Calcium Integrin Binding Protein 1 (CIB1) Competitor (AID 1508620).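 For activity change, negative = inhibition: GST tagged CIB1 binding a fluorescein labelled alphaIIb integrin peptide tracer; top concentration of the series differs between compounds.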 Particulars: CIB1-GST / FITC-alphaIIb peptide fluorescence polarization; series mostly up to 57.7 µM; activity change, negative = inhibition: at the top concentration. An excerpt: Assay Provider: Ulhas P. Naik, PhD Sidney Kimmel Medical College Thomas Jefferson University, Philadelphia, PA Primary function of platelets is to maintain hemostasis. At the site of vascular injury, platelets adhere to adhesive proteins such as collagen and von Willebrand factor. Adherent platelets are activated and generate soluble platelet agonists such as thrombin, ADP and thromboxane A2. Following exposure of circulating platelets to these agonists, results in platelet shape change, granule secretion and activation of platelet integrin alphaIIb-beta3. Ligand binding to activated integrin alphaIIb-beta3 triggers outside-in signaling, leading to platelet aggregation, stabilization of platelet plug, and clot retraction. Upon atherosclerotic plaque rupture also causes platelet plug formation, which underlies a number of cardiovascular diseases such as myocardial infraction and stroke. A number of anti-platelet drugs such as aspirin, clopidogrel, prasugrel, vorapaxar, and eptifibatide are currently available to prevent the thrombotic complications. However, these anti-platelet agents have several limitations including inherent variability in individual responses, developing resistance, and serious bleeding side effects. For these reasons they are not suitable for long-term protection. Based on the experiences with current anti-platelet drugs, it appears that the most useful therapeutic approach is to intersect the secondary responses such as integrin outside-in signaling or recruitment of platelets by TxA2 and secreted ADP. Compounds, which can largely preserve the primary hemostatic function of platelets but inhibit secondary response will be most desired therapeutic agents for treatment of cardiovascular disease. CIB1 is a calcium integrin binding protein, which specifically interact with the alphaIIb subunit of integrin alphaIIb-beta3. Binding of CIB1 to alphaIIb regulates the outside-in signaling in platelets, which is needed for thrombus stabilization and thrombus growth. […] Therefore, we propose that discovery of a small molecule that can prevent the association of CIB1 and alphaIIb-beta3 will be a potential anti-platelet agent that can block the thrombus formation without undue effect on hemostasis. Reference: [1] Naik MU, Nigam A, Manrai P, et al. CIB1 deficiency results in impaired thrombosis: the potential role of CIB1 in outside-in signaling through integrin alpha IIb beta 3. J Thromb Haemost.
Chain of Calcium and integrin-binding protein 1 (Homo sapiens) (Q99828 whole entry, looked up): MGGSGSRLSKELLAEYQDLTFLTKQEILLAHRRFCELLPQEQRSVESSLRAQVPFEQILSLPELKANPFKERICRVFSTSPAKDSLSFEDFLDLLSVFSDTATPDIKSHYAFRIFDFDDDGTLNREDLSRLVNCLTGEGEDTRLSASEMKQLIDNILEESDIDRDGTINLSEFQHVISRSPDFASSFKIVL
PROTOCOL TABLES SEQUENCE No. (1, 2, 3, etc.); […] (e.g., Cells, Incubation, Reagent, etc.); VALUE and DESCRIPTION. 1; Reagent; 3 uL; Protein or buffer (4/3x) 2; Compound; 46 nL; Control inhibitor / compound library 3; Time; 15 min; Room temperature incubation 4; Reagent; 1 uL; Fluorescent labeled peptide (4x) 5; Time; 1000 rpm; Centrifuge 6; Time; 15 min; Room temperature incubation 7; Detection; Ex 480/ Em 540; ViewLux Fluorescence Read NOTES (numbers refer to sequence above) 1; Protein Mixture: C1B1-GST (final concentrations of 1 uM). […] 3; Room temperature incubation. 4; Fluorescent Labeled Peptide: FITC-aIIb (final concentration of 100 nM). Sequence of alphaIIb peptide: Acetyl-[…]-FITC (purity is 95.83%). 5; Centrifuge 1000 rpm (164 g) for 15 seconds. 6; Room temperature incubation. 7; ViewLux Fluorescent Polization Read: excitation = 480(20) / emission = 540(25) S and P; FITC Dichroic mirror.
In general terms: qHTS replaces the single test concentration by a dilution series.
Regarding `NC(=O)NO`, the Potency entry was “inactive”.
The same measure, in the same setting: as for `COc1cc2nc(N(C)CCCNC(=O)C3CCCO3)nc(N)c2cc1OC` (stereo not given), the entry is “inactive”.
The same measure, in the same setting: as for `C[C@@H]1CC(=O)NN=C1c1ccc(NN=C(C#N)C#N)cc1`, the entry is “inactive”; as for `Fc1ccc([C@@H]2CCNC[C@H]2COc2ccc3c(c2)OCO3)cc1`, “inactive”.
On the same count and under the same terms, with `O=C(c1ccc(OCCN2CCCCC2)cc1)c1c(-c2ccc(O)cc2)sc2cc(O)ccc12` the entry was “inactive”; with `CCOC(=O)c1ncn2c1CN(C)C(=O)c1cc(F)ccc1-2`, “inactive”.
As to `NS(=O)(=O)c1cc2c(cc1Cl)NCNS2(=O)=O`, the Potency entry is “inactive”.
With `CCN1CCCC1CNC(=O)c1cc(S(=O)(=O)CC)c(N)cc1OC` (stereo not given), the Potency entry was “inactive”.
For the molecule `CN(C)C(=N)N=C(N)N`, the “activity change, negative = inhibition” value was -3.56% (inactive).
Take `CNCCCC12CCC(c3ccccc31)c1ccccc12`: the Potency result was “inactive”.
On the same count and under the same terms, as for `Clc1ccc(C(c2ccccc2Cl)C(Cl)Cl)cc1` (stereo not given), the entry is “inactive”.
On the same count and under the same terms, as for `CN1CCN(C2=Nc3cc(Cl)ccc3Nc3ccccc32)CC1`, the entry is “inactive”; as for `C[C@H]1c2cccc(O)c2C(O)=C2C(=O)[C@]3(O)C(O)=C(C(N)=O)C(=O)[C@@H](N(C)C)[C@@H]3[C@@H](O)[C@@H]21`, “inactive”.
For the molecule `Cc1ccc(C(=O)Nc2ccc(S(=O)(=O)O)c3cc(S(=O)(=O)O)cc(S(=O)(=O)O)c23)cc1NC(=O)c1cccc(NC(=O)Nc2cccc(C(=O)Nc3cc(C(=O)Nc4ccc(S(=O)(=O)O)c5cc(S(=O)(=O)O)cc(S(=O)(=O)O)c45)ccc3C)c2)c1`, the “activity change, negative = inhibition” value is -18.7% [at 114 µM] (inactive).
As for `COc1cc2c(c(OC)c1OC)-c1ccc(OC)c(=O)cc1[C@@H](NC(C)=O)CC2`, the Potency result was “inactive”.
On the same count and under the same terms, as for `COc1ccc2c(c1)c(CC(=O)O)c(C)n2C(=O)c1ccc(Cl)cc1`, the entry is “inactive”.
Consider `CS(=O)(=O)CCNCc1ccc(-c2ccc3ncnc(Nc4ccc(OCc5cccc(F)c5)c(Cl)c4)c3c2)o1`, for which the Potency entry was “inactive”.
On the same count and under the same terms, with `NCCc1cnc[nH]1` the entry was “inactive”; with `O=C(CCCN1CCC(O)(c2ccc(Cl)cc2)CC1)c1ccc(F)cc1`, “inactive”; with `Clc1ccc2c(c1)C(N1CCNCC1)=Nc1ccccc1O2`, “inactive”.
Same read-out and setting: with `Cc1cc(C(C)(C)C)cc(C)c1CC1=NCCN1` the entry was “inactive”; with `COC(=O)Nc1nc2ccc(C(=O)c3cccs3)cc2[nH]1`, “inactive”; with `Cc1cn([C@H]2C[C@H](N=[N+]=[N-])[C@@H](CO)O2)c(=O)[nH]c1=O`, “inactive”.
Still for that read-out and setting: as for `Cc1cn([C@H]2C=C[C@@H](CO)O2)c(=O)[nH]c1=O`, the entry is “inactive”.
With `CN1CCC(=C2c3ccccc3CC(=O)c3sccc32)CC1`, the Potency result was “inactive”.
The same measure, in the same setting: with `Nc1c2c(nc3ccccc13)CCCC2` the entry was “inactive”; with `CC[C@@]1(O)C(=O)OCc2c1cc1n(c2=O)Cc2cc3c(CN(C)C)c(O)ccc3nc2-1`, 28.2 µM (active) and 24.1 µM (active) and 31.6 µM (active); with `Cn1c(=O)c2[nH]cnc2n(C)c1=O`, “inactive”.
Still for that read-out and setting: as for `COc1ccc(C2CNC(=O)C2)cc1OC1CCCC1` (stereo not given), the entry is “inactive”; as for `CN(C)CCOC(c1ccccc1)c1ccccc1`, “inactive”; as for `CN(C)CCC=C1c2ccccc2C=Cc2ccccc21`, “inactive”.
The same measure, in the same setting: with `CN(C)C(=O)C(CCN1CCC(O)(c2ccc(Cl)cc2)CC1)(c1ccccc1)c1ccccc1` the entry was “inactive”; with `CC(CCc1ccc(O)cc1)NCCc1ccc(O)c(O)c1` (stereo not given), “inactive”.
For the molecule `N[C@@H](Cc1c[nH]c2ccc(O)cc12)C(=O)O`, the Potency entry was “inactive”.
Turning to `COc1ccccc1N1CCN(CC(O)COc2cccc3ccccc23)CC1` (stereo not given), the Potency result is “inactive”.
The same measure, in the same setting: with `COc1nc(C)nc(Cl)c1NC1=NCCN1` the entry was “inactive”.
Turning to `C[C@](N)(Cc1ccc(O)c(O)c1)C(=O)O`, the “activity change, negative = inhibition” value is -6.89% (inactive).
For the molecule `CCCNCC(O)COc1ccccc1C(=O)CCc1ccccc1` (stereo not given), the Potency result was “inactive”.
Regarding `CC(C)C(=O)Nc1ccc([N+](=O)[O-])c(C(F)(F)F)c1`, the Potency entry is “inactive”.
Still for that read-out and setting: as for `COc1cc2nc(N3CCN(C(=O)C4COc5ccccc5O4)CC3)nc(N)c2cc1OC` (stereo not given), the entry is “inactive”.
